“And” between values parts separate entries of the source, which are not always exact repeats. Equal values may be shown once. Records with an inconclusive call do not appear. The source made the active and inactive calls. Unless noted, calls follow the shape of the dose curve; as a rule, active = well fitted curve in the direction sought with a large enough effect; inconclusive = small, poorly fitted or top-dose-only effect, or another doubt; inactive = no such curve, though single readings can be large; an effect the other way counts as inactive or inconclusive.

11 compounds from PubChem BioAssay (NCATS) can be followed below.

Assay [1] can be described thus: Cell Viability - LYMP2-024 (AID 988).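 Also: plate controls were DMSO only for no effect and 92 µM tetraoctylammonium bromide for full effect; nearly all actives have a fitted effect of over 60% in size.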 A digest of the protocol: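 Human lymphoblastoid cells (2500/well) in complete medium were preincubated 5 hr at 37 C, then exposed to compounds for 24 hr at 37 C. Intracellular ATP was read by CellTiter-Glo luminescence; AC50 from Hill-equation fits of concentration-response data.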
Assay [2] is described as follows: Cell Viability - LYMP2-026 (AID 989). Also: % is scaled to controls: 0 for no effect and ±100 for the full control effect; nearly all actives have a fitted effect of over 50% in size. A digest of the protocol:
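Human lymphoblastoid cells (2500/well) in complete medium were preincubated 5 hr at 37 C, then exposed to compounds for 24 hr at 37 C. Cellular ATP was read by CellTiter-Glo luminescence; AC50 from Hill-equation fits of concentration-response data.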

Assay [3] has as its target Alpha-galactosidase A (Homo sapiens) (UniProt P06280). The assay can be described thus: Counterscreen for Glucocerebrosidase Inhibitors: qHTS Assay for Human alpha-Galactosidase at pH 4.5 (AID 992). Also: 0% is about no effect. The method in brief:
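Read-out is 4-methylumbelliferone fluorescence (365 nm excitation, 440 nm emission) after a pH 10 NaOH/glycine stop. Reactions held 2 nM enzyme and 80 uM substrate at pH 4.5 for 20 min at room temperature.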

Assay [4] in a line: Cell Viability - LYMP1-002 - Assay at 24 hr (AID 993). Also: potency is read from the fitted curve at half-maximal effect. The method in brief:
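Human lymphoblastoid LYMP1-002 cells, 2500/well in complete medium, were treated with compounds for 24 h at 37 C; intracellular ATP was read by CellTiter-Glo luminescence. AC50 values came from Hill-equation fits of qHTS concentration-response data.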

A short description of assay [5]: Cell Viability - LYMP1-002 - Assay at 40 hr (AID 994). Also: nearly all actives have a fitted effect of over 60% in size. Also: potency is read from the fitted curve at half-maximal effect. The method in brief: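 Human lymphoblastoid cells, 2500/well in complete medium, were preincubated 5 hr at 37 C, then exposed to compounds for 40 hr at 37 C. Intracellular ATP was read by CellTiter-Glo luminescence after 30 min at room temperature; AC50 from Hill-equation fits.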
Assay [6] addresses alpha-glucosidase (Oryza sativa, rice) (UniProt Q653V4). The experiment in a line: Counterscreen for Glucocerebrosidase Inhibitors: qHTS Assay for Rice alpha-Glucosidase at pH 5.0 (AID 997).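 Also: 0% = full activity with enzyme and -100% = basal without enzyme.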 The method in brief: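 Rice alpha-glucosidase (4 nM final) with 400 uM 4-methylumbelliferyl-alpha-D-glucopyranoside in citrate buffer pH 5.0, 20 min at room temperature, stopped at pH 10; fluorescence 365/440 nm, compounds 0.7 nM–77 uM, AC50 from Hill fits.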
On the technique in general: Counterscreens check selectivity or assay interference.

Assay [7] has as its target Alpha-galactosidase (Coffea arabica) (UniProt Q42656). The experiment in a line: Counterscreen for Glucocerebrosidase Inhibitors: qHTS Assay for Coffee Bean alpha-Galactosidase at pH 5.9 (AID 998).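 Also: plate controls were uninhibited enzyme for no effect and no-enzyme basal signal for full effect.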 A digest of the protocol:
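Green coffee bean enzyme (2 nM final) was incubated with compounds (0.7 nM–77 uM) and 4-methylumbelliferyl alpha-D-galactopyranoside (80 uM) in citrate buffer pH 5.9, 20 min at room temperature. High-pH stop; fluorescence 365/440 nm; AC50 from Hill fits.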

Assay [8] in a line: Validation of Assay for Modulators of Lamin A Splicing (AID 1459; active = well fitted curve in the direction sought with a large enough effect in the signal ratio; the % refers to the signal ratio;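 also: cells exposed to compound for two days before reading; 0% is about no effect; ratio rise marks activators and ratio drop marks inhibitors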). A digest of the protocol:
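S3 HeLa cells stably expressing a lamin A-EGFP splicing minigene and DsRed2 were seeded at 600 cells/well in Opti-MEM with 2% FBS, pin-dosed, and incubated 48 hrs at 37 °C, 5% CO2. Laser-scanning cytometry (488 nm) gave GFP/RFP total intensity ratio.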

Assay [9] is described as follows: qHTS Assay for Lipid Storage Modulators (AID 1519; calls by dose curve; as to activity change, negative = inhibition: % is scaled to controls: 0 for no effect and ±100 for the full control effect). The settings on record: Drosophila S3 cells, BODIPY lipid droplet/cell ratio, laser cytometry, cells loaded with oleic acid. The method in brief: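 Cells seeded at 5,000 per well were treated with compounds over a concentration series and loaded with oleic acid (400 uM, as added). Lipid droplet fluorescence (488 nm excitation, 500-530 nm channel) was read by laser-scanning cytometry and normalized to 20 uM Triacsin C.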

The target in assay [10] is DNA repair nuclease/redox regulator APEX1 (Homo sapiens) (UniProt P27695). The experiment in a line: qHTS Validation Assay for Inhibitors of the Human Apurinic/apyrimidinic Endonuclease 1 (APE1) (AID 1705;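 also: TAMRA fluorescence gain over two minutes as APE1 cuts a quenched THF abasic duplex; % is scaled to controls: 0 for no effect and ±100 for the full control effect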). The method in brief:
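Human APE1 was preincubated with compound for 15 min at room temperature, then 50 nM (final) THF-abasic double-stranded DNA substrate bearing 5'-TAMRA and 3'-BHQ-2 was added. Incision-driven fluorescence rise (ex 525/em 598 nm) was read kinetically.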
A general note: qHTS replaces the single test concentration by a dilution series.

Assay [11] in a line: Counterscreen for APE1 Inhibitors: Fluorescent Dye Displacement Validation Assay (AID 1707).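 Also: plate controls were ThO with dsDNA and no compound for no effect and ThO without dsDNA for full effect.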 The method in brief: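 ThO 250 nM + dsDNA 50 nM (THF abasic site, 5'-TAMRA), Tris-HCl pH7.5/50mM NaCl/2 mM MgCl2/0.01% Tween-20; compounds pin-transferred; ex 480/em 540 nm endpoint. Neutral = no compound; no-DNA ThO wells = negative control.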
Assay [12] deals with Endonuclease 4 (Escherichia coli (strain K12)) (UniProt P0A6C1). The experiment in a line: Counterscreen for APE1 Inhibitors: qHTS Validation Assay for Inhibitors of Endonuclease IV (AID 1708). Also: % is scaled to controls: 0 for no effect and ±100 for the full control effect. The method in brief:
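2 nM enzyme was preincubated with compounds for 15 min at room temperature in 50 mM Tris-HCl pH 7.5, 50 mM NaCl, 2 mM MgCl2, 1 mM DTT, 0.01% Tween-20. 50 nM THF-abasic TAMRA/BHQ-2 duplex substrate started the reaction.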

A short description of assay [13]: qHTS for differential inhibitors of proliferation of Plasmodium falciparum line 3D7 (AID 1876).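 Also: parasite growth measured after three days of culture; 0% = vehicle wells and -100% = reference inhibitor wells.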
Assay [14] can be described thus: qHTS for differential inhibitors of proliferation of Plasmodium falciparum line Dd2 (AID 1882).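 Also: compound exposure of 72 h on infected erythrocytes; plate controls were DMSO vehicle for no effect and 0.29 µM artemisinin for full effect; nearly all actives have a fitted effect of over 65% in size.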 As to conditions: Potency: Plasmodium falciparum Dd2 proliferation inhibition. A digest of the protocol:
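SYBR Green I DNA fluorescence read-out, ex 485/em 535 nm. Signals were normalized to 0.29 uM artemisinin and DMSO wells, then corrected using vehicle-only plates flanking each stack. Parasite growth ran 72 h in erythrocytes before lysis.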

Assay [15] in a line: qHTS for differential inhibitors of proliferation of Plasmodium falciparum line HB3 (AID 1886).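 Also: parasites grown with compound for 72 h before SYBR Green readout; plate controls were vehicle for no effect and reference inhibitor for full effect.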 As to conditions: Potency: Plasmodium falciparum HB3 proliferation inhibition.
A short description of assay [16]: qHTS for differential inhibitors of proliferation of Plasmodium falciparum line 7G8 (AID 1815).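 Also: parasite growth measured after three days of incubation; plate controls were vehicle wells for no effect and reference inhibitor wells for full effect.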
Assay [17] is described as follows: qHTS for differential inhibitors of proliferation of Plasmodium falciparum line GB4 (AID 1816).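 Also: parasite growth measured after 72 h incubation; 0% = vehicle DMSO and -100% = reference inhibitor.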 The settings on record: Potency: Plasmodium falciparum GB4 proliferation inhibition.
Assay [18] can be described thus: qHTS for differential inhibitors of proliferation of Plasmodium falciparum line D10 (AID 1877).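 Also: parasites grown with compound for 72 h before DNA staining; plate controls were vehicle wells for no effect and reference inhibitor wells for full effect.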
Assay [19] in a line: qHTS for differential inhibitors of proliferation of Plasmodium falciparum line W2 (AID 1883).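 Also: parasites grown with compound for 72 h before lysis and staining.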 Also: potency is read from the fitted curve at half-maximal effect.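 As to activity change, negative = inhibition: 0% = vehicle wells and -100% = control inhibitor wells.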 The settings on record: Potency: Plasmodium falciparum W2 proliferation inhibition.
Assay [20] in a line: qHTS Assay for Modulators of Human Peripheral Myelin Protein 22 (PMP22) Expression/Activity (AID 1967; active = well fitted curve in the direction sought with a large enough effect in the signal ratio; the % refers to the signal ratio;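 also: 0% = untreated cells and 100% end not stated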). The method in brief: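 MSC80 mouse Schwann cells stably carrying Pmp22 promoter–green click beetle luciferase plus EF-alpha–red luciferase control were dosed for 24h at 37 °C. Dual-colour luminescence was filter-overlap corrected; %Activity came from green/red ratio versus untreated cells.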

Setting [21] is: measured here: cell count channel max response.
[22] abbreviates: measured here: lipid channel max response.

Chain of Alpha-galactosidase (Coffea arabica) (Q42656 whole entry, looked up): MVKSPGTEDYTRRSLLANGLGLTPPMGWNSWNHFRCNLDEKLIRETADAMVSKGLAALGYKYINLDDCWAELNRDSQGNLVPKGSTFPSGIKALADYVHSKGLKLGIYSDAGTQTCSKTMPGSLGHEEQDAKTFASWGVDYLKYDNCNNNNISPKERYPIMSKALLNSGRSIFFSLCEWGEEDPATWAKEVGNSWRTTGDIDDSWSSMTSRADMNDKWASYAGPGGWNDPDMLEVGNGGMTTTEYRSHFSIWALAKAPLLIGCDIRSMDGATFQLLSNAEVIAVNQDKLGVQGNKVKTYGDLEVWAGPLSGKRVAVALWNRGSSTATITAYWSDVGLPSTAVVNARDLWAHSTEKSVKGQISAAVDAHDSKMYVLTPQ
Chain of Alpha-galactosidase A (Homo sapiens) (P06280 whole entry, looked up): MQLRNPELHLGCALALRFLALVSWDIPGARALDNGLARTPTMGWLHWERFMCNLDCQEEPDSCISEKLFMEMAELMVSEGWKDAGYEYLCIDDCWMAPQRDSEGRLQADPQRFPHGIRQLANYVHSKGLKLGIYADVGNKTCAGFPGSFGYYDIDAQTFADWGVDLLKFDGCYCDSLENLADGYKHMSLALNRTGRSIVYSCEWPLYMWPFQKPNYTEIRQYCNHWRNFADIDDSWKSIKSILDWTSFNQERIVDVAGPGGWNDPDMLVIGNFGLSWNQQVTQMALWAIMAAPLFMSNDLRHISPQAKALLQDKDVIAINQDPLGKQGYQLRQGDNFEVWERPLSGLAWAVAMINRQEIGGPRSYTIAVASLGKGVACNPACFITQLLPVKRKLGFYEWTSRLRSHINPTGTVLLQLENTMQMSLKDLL
Chain of DNA repair nuclease/redox regulator APEX1 (Homo sapiens) (P27695 whole entry, looked up): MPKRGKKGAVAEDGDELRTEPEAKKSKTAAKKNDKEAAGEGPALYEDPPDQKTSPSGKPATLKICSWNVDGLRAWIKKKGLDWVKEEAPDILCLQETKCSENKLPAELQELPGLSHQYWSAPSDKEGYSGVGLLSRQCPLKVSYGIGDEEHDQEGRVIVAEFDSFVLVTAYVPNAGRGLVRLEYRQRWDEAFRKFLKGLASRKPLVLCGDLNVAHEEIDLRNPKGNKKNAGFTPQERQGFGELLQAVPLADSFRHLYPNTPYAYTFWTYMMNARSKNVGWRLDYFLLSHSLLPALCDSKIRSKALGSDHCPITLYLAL

Take `C[C@]12CCC(=O)C=C1CC[C@@H]1[C@@H]2CC[C@]2(C)C(=O)CC[C@@H]12`: the result in assay [1], in assay [2], in assay [3], in assay [6], in assay [7] and in assay [8] was inactive. For the same compound, the compound was classed as inactive in assay [11] and in assay [12]. In addition, the Potency result in assay [4], in [5], in assay [10], in assay [13], in [14] and in [15] was “inactive” in each case. The activity change, negative = inhibition in assay [9] (at 57.5 µM (top of the series)) was 0.917% (inactive). In addition, the max response was determined as 67.2% in assay [9] (setting [21]) and 68.1% in [9] (setting [22]).

As for `COc1ccc2c(c1)C13CCCC[C@@H]1C(C2)N(C)CC3` (some centres not stated), the activity change, negative = inhibition in assay [9] (at 25.7 µM (top of the series)) was -0.828% (inactive). Besides, the max response was -8.06% in assay [9] (setting [21]) and -9.19% in assay [9] (setting [22]).

As to `Clc1ccc(C(c2ccc(Cl)cc2)C(Cl)(Cl)Cl)cc1`, the result in assay [1] and in assay [2] was inactive. In assay [4], the Potency was 50.1 µM (active). Besides, in assay [5], the Potency result is “inactive”.

With `COc1c2c(cc3c1OCO3)CCN(C)C2`, in [9] (at 25.7 µM (top of the series)), the activity change, negative = inhibition was 1.64% (inactive). Further, the figures for the max response in assay [9] (setting [21]) and in [9] (setting [22]) were 2.73% and 3.88%, respectively.

`Clc1cccc(SC2CCNCC2)n1`: in [9] (at 57.5 µM (top of the series)), the activity change, negative = inhibition was -5.67% (inactive). The max response in assay [9] (setting [21]) is -24.9%; in assay [9] (setting [22]), -29.2%.

Regarding `NCCc1ccc(O)cc1`, the outcome in [1], in [2], in assay [3], in assay [6], in [7] and in assay [8] was inactive. Further, the compound was called inactive in assay [11], in assay [12] and in assay [20]. Besides, the Potency entry in [4], in assay [5], in [10], in assay [16], in assay [17] and in assay [13] was “inactive” in each case. For the same compound, the Potency entry in assay [18], in assay [14], in assay [19] and in [15] was “inactive” throughout.

As to `O=C(O)CCCc1ccc(N(CCCl)CCCl)cc1`, the call in assay [3], in assay [6], in assay [7], in assay [11] and in [12] was inactive. For the same compound, the Potency entry in assay [4] and in [10] was “inactive” throughout. The values for the Potency in assay [5] and in [19] were 25.1 µM (active) and 11.2 µM (active), respectively. Also, the values for the activity change, negative = inhibition in assay [9] (at 25.7 µM (top of the series)) and in [9] (at 57.5 µM (top of the series)) were 2.25% (inactive) and 2.66% (inactive), respectively. Moreover, the max response in [9] (setting [21]) is -7.28% and 5.28%; in assay [9] (setting [22]), -5.54% and 10.7%.

As to `Cn1c(=O)c2[nH]cnc2n(C)c1=O`, the outcome in assay [7] and in assay [11] was inactive. For the same compound, the activity change, negative = inhibition in [9] (at 25.7 µM (top of the series)) was -0.949% (inactive) and -1.67% (inactive); in assay [9] (at 57.5 µM (top of the series)) it was 8.67% (inactive). The max response in assay [9] (setting [21]) was -7.33% and -5.65% and 13.2%; in assay [9] (setting [22]) it was -6.71% and -6.91% and 31.3%.

`Cc1ccc(C(=O)c2ccc(CC(=O)O)n2C)cc1`: the activity change, negative = inhibition in assay [9] (at 25.7 µM (top of the series)) was -1.39% (inactive). The max response was -5.63% in assay [9] (setting [21]) and -8.93% in assay [9] (setting [22]).

`NC(=O)c1cc([N+](=O)[O-])cc([N+](=O)[O-])c1`: the activity change, negative = inhibition in assay [9] (at 57.5 µM (top of the series)) was 2.42% (inactive). Besides, the max response stood at 0.174% in assay [9] (setting [21]) and 7.25% in [9] (setting [22]).

Take `c1ccc2c(c1)sc1ccccc12`: the activity change, negative = inhibition in assay [9] (at 57.5 µM (top of the series)) is 7.62% (inactive). Also, the max response in assay [9] (setting [21]) is -5.03%; in assay [9] (setting [22]) it was 4.45%.
